# Sampled rows, rich in hits. Any-hit rate of the full collection: about 1.2%.
# GoLoco inh red = qHTS Assay for Inhibitors of RGS12 GoLoco Motif Activity (Red Fluorophore); Guanine nucleotide-binding protein G(i) subunit alpha-1 (Homo sapiens), P63096; Gai1:RGS12 GoLoco peptide FP, rhodamine, 10 min; Potency, µM (doses to about 61.6 µM), inactives show at the highest dose activity, negative = inhibition, actives largely listed as inhibitors; actives 0.44% (n = 230,000); AID 880, 2007; active = well fitted inhibition curve with a large enough effect, not every such curve was filed as active; inactive = no such curve, though single readings can be large or run the other way; note: % is set by controls: 0 for no effect and ±100 for the full control effect; nearly all actives have a fitted effect of over 30% in size
# TRb-SRC2 inh = qHTS for Inhibitors of the Interaction of Thyroid Hormone Receptor and Steroid Receptor Coregulator 2; Thyroid hormone receptor beta (Homo sapiens), P10828; actives 0.065% (n = 280,000); AID 1469, 2008; Potency, µM (titrated, usually from 106 µM), without a hit: top-dose activity change, negative = inhibition, actives largely listed as inhibitors; TRbeta-SRC2 peptide binding, fluorescence polarization; receptor liganded with 1 µM T3;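 note: plate controls were bound peptide for no effect and peptide without receptor for full effect; nearly all actives have a fitted effect of over 50% in size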
#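 Binding of a 20-amino-acid Texas Red SRC2 peptide (20 nM) to TRb ligand-binding domain (0.6 uM) with agonist T3 at 1 uM was followed by fluorescence polarization after a 5 hr room-temperature incubation.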
# VDR inhibitor = Inhibitors of the vitamin D receptor (VDR): qHTS. Vitamin D3 receptor (Homo sapiens), P11473. VDR-SRC2-3 peptide fluorescence polarization, 2 h. Potency, µM, for inactives: max response, negative = inhibition, hits mostly inhibitors. actives 0.93% (n = 400,000); note: % is set by controls: 0 for no effect and ±100 for the full control effect
# Target sequence (P11473 whole entry, looked up): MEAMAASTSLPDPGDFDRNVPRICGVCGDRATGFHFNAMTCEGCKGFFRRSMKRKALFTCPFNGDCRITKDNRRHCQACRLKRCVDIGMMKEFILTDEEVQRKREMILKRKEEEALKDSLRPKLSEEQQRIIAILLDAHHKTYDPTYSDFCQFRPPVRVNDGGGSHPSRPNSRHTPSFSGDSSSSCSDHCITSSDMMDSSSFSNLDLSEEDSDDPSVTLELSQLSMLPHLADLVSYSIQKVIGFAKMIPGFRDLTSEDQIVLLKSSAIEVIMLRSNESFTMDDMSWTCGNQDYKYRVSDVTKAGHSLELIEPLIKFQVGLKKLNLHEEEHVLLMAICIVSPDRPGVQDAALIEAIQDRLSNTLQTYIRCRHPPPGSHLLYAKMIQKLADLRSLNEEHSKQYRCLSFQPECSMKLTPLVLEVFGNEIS
#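 Inhibition of the VDR/SRC2-3 peptide interaction is quantified by fluorescence polarization. Compounds (23 nl, pintool) incubate with the reagents for 2 hours at ambient room temperature.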
# TexasRed fluor = Total Fluorescence Counterscreen for Inhibitors of the Interaction of Thyroid Hormone Receptor and Steroid Receptor Coregulator 2; TRb/SRC2 Texas Red total fluorescence interference; Potency, µM (doses to about 106 µM), inactives show at the top dose fluorescence change, negative = quenching; actives 0.29% (n = 280,000); active = well fitted curve in either direction with a large enough effect; inconclusive = small, poorly fitted or top-dose-only effect; note: % is set by controls: 0 for no effect and ±100 for the full control effect
#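 Human TRβ ligand-binding domain (0.6 uM) and Texas Red SRC2 peptide (20 nM) in Tris buffer with 1 uM T3 and 5% DMSO were incubated with pinned compound for 5 hr at ambient temperature. Total fluorescence was computed as S + 2P (555/632 nm).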
# GCN5L2 inh = qHTS Assay for Inhibitors of GCN5L2; Potency, µM (top dose mostly 58.9 µM), for the others: at the highest dose activity change, negative = inhibition, hits mostly inhibitors; actives 0.21% (n = 390,000); GCN5L2 HAT assay, ThioGlo1 CoA-SH fluorescence; Histone acetyltransferase KAT2A (Homo sapiens), Q92830; note: % is set by controls: 0 for no effect and ±100 for the full control effect
#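 ThioGlo1-coupled HAT assay: 20nM GCN5L2, 70uM acetyl-CoA, 75uM H3(1-25) peptide, pH 7.5. Fluorescence read at 340/540nm at start and after 20 min at room temperature.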
# VDR confirm = qHTS for Inhibitors of the vitamin D receptor (VDR): Hit Validation in Primary Screen | VDR-coactivator inhibition assay, qHTS confirmation | shares compounds with VDR inhibitor | actives 89% (n = 840) | AID 602199, 2012 | Potency, µM, actives largely listed as inhibitors
# VDR FP fluor = qHTS for Inhibitors of the vitamin D receptor (VDR): Hit Validation using a Fluorescein Assay; shares compounds with VDR inhibitor; VDR-coactivator binding, fluorescein fluorescence polarization; Potency, µM (doses to about 57.1 µM), for the others: top-dose activity change, negative = inhibition, most hits filed as inhibitors; actives 48% (n = 840); AID 602200, 2012
# VDR bla reporter = qHTS for Inhibitors of the vitamin D receptor (VDR): Hit Validation using a Beta-Lactamase Assay; Potency, µM (highest dose often 46.1 µM), for the others: at the highest dose activity change, negative = inhibition, actives largely listed as inhibitors; actives 23% (n = 840); VDR beta-lactamase reporter cells, FRET ratio; cells co-treated with VDR agonist LG190178; AID 602202, 2012; shares compounds with VDR inhibitor; note: % is set by controls: 0 for no effect and ±100 for the full control effect
# VDR viability = qHTS for Inhibitors of the vitamin D receptor (VDR): Hit Validation using a Cytotoxicity Assay | shares compounds with VDR inhibitor | AID 602204, 2012 | actives 18% (n = 840) | cytotoxicity counter-screen, cell viability, qHTS | Potency, µM (doses to about 48.3 µM), without a hit: top-dose activity change, negative = cytotoxicity, most hits filed as cytotoxic;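 note: plate controls were DMSO for no effect and high-concentration cycloheximide for full effect; nearly all actives have a fitted effect of over 75% in size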
# * hit, by the source's call; ? = inconclusive; / = no result shown; [ ] = remark or other dose. Unless noted, calls come from the whole dose curve; as a rule, active = well fitted curve in the direction sought with a large enough effect; inconclusive = small, poorly fitted or top-dose-only effect, or another doubt; inactive = no such curve, though single readings can be large; an effect the other way counts as inactive or inconclusive. Potency is the fitted concentration of half-maximal effect.
SMILES,GoLoco inh red,TRb-SRC2 inh,VDR inhibitor,TexasRed fluor,GCN5L2 inh,VDR confirm,VDR FP fluor,VDR bla reporter,VDR viability
CCN1CCN(C(=S)c2ccc(Cl)cc2)CC1,-10.7%,7.2%,35.5µM*,0.5%,-11.3%,9.47*,?,0.5%,1.8%
Cc1nnc(Sc2cc(NCCCO)c([N+](=O)[O-])c3nonc23)s1,7.94µM*,2.2%,44.7µM*,-3.5%,-24.5%,13.4*,11.2µM*,?,?
c1ccc(C(c2cccc3c2ccc2ccccc23)[C@H](c2ccccc2)c2cccc3c2ccc2ccccc23)cc1 (some centres not stated),9.1%[14.2 µM],/,/,/,/,/,/,/,/
CC(C)CC(=O)/C(=C\c1ccc(Cl)cc1Cl)n1cncn1,-12.7%,2.8%,3.98µM*,-1.8%,3.3%,3.77*,?,16.4µM*,14.6µM*
COc1cccc(OCc2cc(C3Nc4ccccc4C(=O)N3c3ccccc3)ccc2OC)c1 (configuration not stated),/,/,-17.1%,/,/,/,/,/,/
Cc1ccn2c(NCc3ccccc3)c(-c3cccs3)nc2c1,3.4%,-8.6%,1.5%,-1.3%,-20.2%,/,/,/,/
CCOC(=O)N1CCN(CCC(=O)c2ccc(Cl)cc2)CC1,1.7%,-13.1%,35.5µM*,-9.7%,-0.5%,11.9*,11.2µM*,?,?
CC1(C)[C@@H](C=C(Cl)Cl)[C@@H]1C(=O)OCc1cccc(Oc2ccccc2)c1,/,-0.7%[201 µM],/,-0.4%[201 µM],/,/,/,/,/
COc1ccc(-c2sc(N)nc2-c2ccccc2)cc1,/,/,-6.7%,/,/,/,/,/,/
Cc1nnc(Sc2cc(NCCO)c([N+](=O)[O-])c3nonc23)s1,-34.8%,2.0%,22.4µM*,-1.5%,-25.3%,4.23*,?,?,?
C[C@@]12CC[C@@H]3[C@@H](CC[C@H]4C[C@@H](O)CC[C@]43C)[C@H]1CC[C@@H]2c1cc(C(F)(F)F)n[nH]1,4.8%[14.2 µM],/,/,/,/,/,/,/,/
O=C1C=CC(=Nc2ccc3c(c2)C(=O)c2ccccc2-3)O1,/,/,8.2%,/,/,/,/,/,/
CCOC(=O)c1c(NC(=O)CSc2nnc(Cc3ccccc3)o2)sc(C(C)=O)c1C,7.9%,6.2%,5.5%,0.9%,-4.5%,/,/,/,/
O=C(/C=C/Sc1ccccc1)c1ccccc1,-8.2%,-1.5%,-86.0%,1.2%,-9.8%,/,/,/,/
O=C(CCS(=O)(=O)c1nc(-c2ccc3c(c2)OCO3)cc(C(F)(F)F)n1)Nc1ccc(Br)cc1,/,4.0%,12.6µM*,-3.0%,-12.2%,3.16*,3.55µM*,23.1µM*,?
O=C1ON=C(c2ccccc2)/C1=C/c1ccccc1,/,/,44.7µM*,/,-10.7%,18.9*,6.31µM*,27.0%,-15.4%
CC1C/C(=C/c2ccncc2)C(=O)/C(=C/c2ccncc2)C1 (configuration not stated),-3.5%,-7.3%,22.4µM*,1.7%,-10.9%,6.7*,3.55µM*,5.17µM*,20.6µM*

# Assay outcomes (PubChem)
